# According to PubChem BioAssay (NCATS):
# Records with an inconclusive call do not appear. Calls of active or inactive are those of the source. Calls follow the shape of the dose curve; as a rule, active = well fitted cell-killing curve with a large enough effect; inconclusive = small, poorly fitted or top-dose-only effect, or effect the other way; inactive = no such curve, though single readings can be large or run the other way.
# Assay: Quantitative High-Throughput drug screen in 47 multiple myeloma cell lines against the NCATS MIPE library collection: XG6_PLB cell viability assay (AID 1919865); also: nearly all actives have a fitted effect of over 40% in size
# Conditions: XG6 myeloma viability, CellTiter-Glo ATP luminescence, 48 h; series mostly up to 45.8 µM
# How it was run: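 ATP-based CellTiter-Glo luminescence after 48 h drug exposure (37 °C, 5% CO2) of 500 myeloma cells per well. DMSO-only wells set 100% viability, media-only wells 0%; MIPE 4.0 library added by pin tool.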
# Potency is read from the fitted curve at half-maximal effect.
row,SMILES,Potency
1,CC[C@H](CC#N)OC(=O)N[C@@H](C)c1cccc(NC(=O)Nc2ccc(-c3cnco3)c(OC)c2)c1,2.96 µM (active)
2,Cc1ccccc1C(=O)c1ccc(Nc2ccc(Br)cc2N)cc1Cl,18.7 µM (active)
3,CCN1CCC(n2cc(CNc3cc(Cl)c4ncc(C#N)c(Nc5ccc(F)c(Cl)c5)c4c3)nn2)CC1,14.8 µM (active)
4,Cc1ccc2c(c1)C(=O)[C@]1(O)CCN(c3ccccc3)C1=N2,inactive
5,CCc1cccc(CC)c1NC(=O)N1Cc2[nH]nc(NC(=O)c3ccc(N4CCN(C)CC4)cc3)c2C1,8.33 µM (active)
6,Nc1ncnc2c1ncn2[C@@H]1O[C@H](CO)[C@@H](O)[C@@H]1O,2.64 µM (active)
7,C#CCN(C)CC1=Cc2ccccc2Oc2ccccc21,inactive
8,COc1ccc(CCN(C)CCCOc2ccc(S(=O)(=O)c3[nH]c4ccccc4c3C(C)C)cc2)cc1OC,26.4 µM (active)
9,N#Cc1ccc(Oc2ccc3c(c2)COB3O)cc1,16.6 µM (active)
10,c1cc(OCCN2CCCCC2)cc(-c2n[nH]c3ccc(-c4ncn[nH]4)cc23)c1,5.26 µM (active)
11,CN[C@@H]1CN(c2ccc3c(=O)c(C(=O)O)cn(-c4nccs4)c3n2)C[C@@H]1OC,1.62 µM (active)
12,O=C(C=Cc1ccc(O)cc1)c1ccc(O)cc1O,18.7 µM (active)
13,COc1ccc2c(c1)CC[C@H]1[C@@H]2CC[C@]2(C)[C@@H](NCCCCCCN3C(=O)C=CC3=O)CC[C@H]12,inactive
14,CO[C@H]1C=CO[C@@]2(C)Oc3c(C)c(O)c4c(O)c(c(C=NN5CCN(C)CC5)c(O)c4c3C2=O)NC(=O)C(C)=CC=C[C@H](C)[C@H](O)[C@@H](C)[C@@H](O)[C@@H](C)[C@H](OC(C)=O)[C@H]1C,inactive
